RN4220 kill = S. aureus RN4220 growth inhibition; inhibition, % (test concentration not listed); hit rate 0.33% among 330,000; AID 1259311; OD600, 16 h; in the data active means inhibition above about 85%
BJeLR lethal = BJeLR cell viability loss; BJeLR (HRASV12) viability, CellTiter-Glo ATP luminescence, 48 h; inhibition, % (no concentration beside the values); hit rate 0.17% among 300,000; AID 1554; in the data active means inhibition above about 50%
Sa ugtP lethal = growth inhibition of S. aureus ugtP deletion strain. S. aureus RN4220 ugtP deletion, OD600 growth, 16 h. growth inhibition, % (test concentration not listed). hit rate 0.54% among 330,000. AID 1259309; in the data active means growth inhibition above about 68%
PrPC TRFRET = cell surface PrPC inhibition, primary TR-FRET screen | P04156 | TR-FRET read-out | inhibition, % at 13.8 µM | hit rate 0.43% among 370,000 | AID 720596; in the data active means inhibition above about 24%
PrPC confirm = confirmation of inhibitors of cell surface human prion protein | hit rate 65% among 1,500 | shares compounds with PrPC TRFRET | inhibition, % at 13.8 µM | AID 743200 | cell surface PrPC level, TR-FRET; in the data active means inhibition above about 25%
LD9 tox = LD9 cell cytotoxicity, PrPc inhibitor counter-screen; shares compounds with PrPC TRFRET; LD9 cells cytotoxicity, luminescence viability; inhibition, % at 13.8 µM; hit rate 29% among 1,500; AID 743201; in the data active means inhibition above about 9.5%
A number is an active result. A selection: hits, their analogues and other compounds. The true share with any hit is near 0.95%.

How did CC(Oc1ccc(C=NNC(=O)Cc2cccc3ccccc23)cc1)C(=O)O (configuration not stated) do in these assays?
RN4220 kill: inactive; Sa ugtP lethal: inactive

What do the screens show for `CC1CCC(NC(=O)c2cc3c(s2)CCCC3)CC1` (configuration not stated)?
RN4220 kill: inactive; BJeLR lethal: inactive; Sa ugtP lethal: inactive; PrPC TRFRET: 50; PrPC confirm: 63; LD9 tox: inactive

How did CC(C)Cc1nc(Nc2ccccc2C#N)c2nnn(Cc3ccccc3)c2n1 do in these assays?
RN4220 kill: inactive; BJeLR lethal: inactive; Sa ugtP lethal: inactive; PrPC TRFRET: 29; PrPC confirm: inactive; LD9 tox: inactive

Results for CCc1nc(SCC(=O)Nc2ccc(N(C)C)cc2)c2ccccc2n1 ?
RN4220 kill: inactive; BJeLR lethal: inactive; Sa ugtP lethal: inactive; PrPC TRFRET: 60.6; PrPC confirm: 80.9; LD9 tox: inactive

How did CCOC(=O)c1c(C)[nH]c(C(=O)OCC(=O)Nc2sccc2C(N)=O)c1C do in these assays?
RN4220 kill: inactive; BJeLR lethal: inactive; Sa ugtP lethal: inactive; PrPC TRFRET: 33.1; PrPC confirm: inactive; LD9 tox: 44.0

Results for FC(F)(F)c1ccc2nc(CNc3nc(N4CCOCC4)nc4c3ncn4-c3ccsc3)[nH]c2c1 ?
PrPC TRFRET: 41; PrPC confirm: 37; LD9 tox: 17

Results for Nc1nonc1-n1nnc(C(=O)NN=Cc2ccc(Br)cc2)c1-c1ccc2c(c1)OCO2 ?
RN4220 kill: inactive; Sa ugtP lethal: inactive

How did O=[N+]([O-])c1ccc2nc(CNc3nc(N4CCOCC4)nc4c3ncn4-c3ccsc3)[nH]c2c1 do in these assays?
PrPC TRFRET: inactive

Results for COC(=O)NNC(=O)COc1ccc2ccccc2c1Br ?
RN4220 kill: inactive; BJeLR lethal: inactive; Sa ugtP lethal: inactive; PrPC TRFRET: 34.4; PrPC confirm: 49.1; LD9 tox: inactive

How did CCc1nc(SCC(=O)NNC(=O)C(C)C)c2ccccc2n1 do in these assays?
RN4220 kill: inactive; BJeLR lethal: inactive; Sa ugtP lethal: inactive; PrPC TRFRET: 104.3; PrPC confirm: 113.5; LD9 tox: inactive

How did COc1cc(/C=C/C(=O)NCCn2c(C)cc3ccccc32)cc(OC)c1OC do in these assays?
RN4220 kill: inactive; BJeLR lethal: inactive; Sa ugtP lethal: inactive; PrPC TRFRET: 48.8; PrPC confirm: inactive; LD9 tox: 10.2

How did O=C(NN=Cc1ccc([N+](=O)[O-])cc1)c1ccncc1 do in these assays?
RN4220 kill: inactive; Sa ugtP lethal: inactive; PrPC TRFRET: inactive

How did C/C=C(/C)C(=O)O[C@@H]1c2c(ccc3ccc(=O)oc23)O[C@@H]1C(C)(C)OC(C)=O do in these assays?
BJeLR lethal: inactive; PrPC TRFRET: inactive

How did CC(=O)c1sc(NC(=O)Cc2c(F)cccc2Cl)nc1C do in these assays?
RN4220 kill: inactive; BJeLR lethal: inactive; Sa ugtP lethal: inactive; PrPC TRFRET: 40.9; PrPC confirm: 43.5; LD9 tox: inactive

How did Cc1cc(C)cc(CC(Cc2nc3ccccc3[nH]2)c2nc3ccccc3[nH]2)c1 (configuration not stated) do in these assays?
RN4220 kill: inactive; BJeLR lethal: inactive; Sa ugtP lethal: inactive; PrPC TRFRET: 27.5; PrPC confirm: 30.4; LD9 tox: inactive

What do the screens show for `COc1ccc(Cc2c(-c3ccco3)nc3c(C)cc(Br)cn23)c(C)c1`?
PrPC TRFRET: inactive

Results for COCc1cc(C)nc(SCc2ccccc2Cl)c1C#N ?
RN4220 kill: inactive; BJeLR lethal: inactive; Sa ugtP lethal: inactive; PrPC TRFRET: 25.2; PrPC confirm: inactive; LD9 tox: inactive

What do the screens show for `COc1cccc(C2C(C(=O)c3cc4ccccc4o3)=C(O)C(=O)N2c2cc(C)on2)c1` (configuration not stated)?
RN4220 kill: inactive; BJeLR lethal: inactive; Sa ugtP lethal: inactive; PrPC TRFRET: inactive

Results for CCc1cc2c(=O)c(-c3ccc4c(c3)OCCO4)coc2cc1OS(C)(=O)=O ?
RN4220 kill: inactive; BJeLR lethal: inactive; Sa ugtP lethal: inactive; PrPC TRFRET: 36.4; PrPC confirm: 31.4; LD9 tox: inactive

How did COc1ccc(NS(=O)(=O)c2ccc(-c3cnc(C4CC4)o3)cc2)cc1OC do in these assays?
RN4220 kill: inactive; BJeLR lethal: inactive; Sa ugtP lethal: inactive; PrPC TRFRET: 31.6; PrPC confirm: inactive; LD9 tox: 23.0

What do the screens show for `O=C(N/N=C/c1ccc(O)cc1O)/C(=C/c1ccccc1)CCO`?
BJeLR lethal: inactive; PrPC TRFRET: 30.3; PrPC confirm: 32.5; LD9 tox: 17.4

What do the screens show for `CN(C)c1ccc(CC(=O)N2CCCC(c3cc(C(=O)Nc4ccc(F)c(Cl)c4)no3)C2)cc1` (configuration not stated)?
PrPC TRFRET: 27; PrPC confirm: inactive; LD9 tox: inactive

What do the screens show for `O=C(Nc1cc(S(=O)(=O)N2CCCCC2)ccc1Cl)c1ccccc1NS(=O)(=O)c1ccc(F)cc1`?
RN4220 kill: inactive; BJeLR lethal: 50.7; Sa ugtP lethal: inactive; PrPC TRFRET: 25.2; PrPC confirm: 33.0; LD9 tox: 24.7

How did Oc1ccc(-c2csc(-c3c[nH]c4ccccc34)n2)c(O)c1 do in these assays?
RN4220 kill: inactive; BJeLR lethal: inactive; Sa ugtP lethal: inactive; PrPC TRFRET: inactive

Results for COC(=O)C1=C(C)N(CC(C)C)C(=S)NC1c1ccc(-c2ccccc2)cc1 (configuration not stated) ?
PrPC TRFRET: 25.0; PrPC confirm: inactive; LD9 tox: inactive

Results for CNC(=O)c1cc2c(s1)CCCCCC2 ?
RN4220 kill: inactive; BJeLR lethal: inactive; Sa ugtP lethal: inactive; PrPC TRFRET: inactive

What do the screens show for `CC(=NOC(=O)c1ccc(C)cc1)c1sc(C)nc1C`?
RN4220 kill: inactive; Sa ugtP lethal: inactive

Results for Cc1cc(SCCC(=O)O)nc2c(C)cccc12 ?
RN4220 kill: inactive; BJeLR lethal: inactive; Sa ugtP lethal: inactive; PrPC TRFRET: 71; PrPC confirm: 69; LD9 tox: inactive

How did CC(C)=CCc1c2c(c3occ(-c4ccc(O)c(O)c4)c(=O)c3c1O)C=CC(C)(C)O2 do in these assays?
PrPC TRFRET: inactive

How did Cc1cc2cc(CNC(=O)Cc3ccc([N+](=O)[O-])cc3)ccc2n1C do in these assays?
RN4220 kill: inactive; BJeLR lethal: inactive; Sa ugtP lethal: inactive; PrPC TRFRET: inactive

What do the screens show for `CCS(=O)(=O)c1ncc(Cl)c(C(=O)Nc2ccc(C)cc2)n1`?
BJeLR lethal: inactive; PrPC TRFRET: 41.9; PrPC confirm: 44.3; LD9 tox: 84.8

Results for CS(=O)(=O)c1ncc(Cl)c(C(=O)Nc2ccc3ccccc3c2)n1 ?
RN4220 kill: inactive; BJeLR lethal: inactive; Sa ugtP lethal: inactive; PrPC TRFRET: 84.0; PrPC confirm: 77.4; LD9 tox: 87.1

How did CC(C)(C)c1ccc(CNc2nc(-c3ccccn3)nnc2-c2ccccc2)cc1 do in these assays?
PrPC TRFRET: 24; PrPC confirm: 38; LD9 tox: 33

Results for COc1cc(C=NNC(N)=S)cc(Br)c1OCc1ccccc1F ?
RN4220 kill: inactive; Sa ugtP lethal: inactive

How did C=CCNC(=O)c1onc(CSc2ccc(OC)cc2)c1C(=O)O do in these assays?
RN4220 kill: inactive; BJeLR lethal: inactive; Sa ugtP lethal: inactive; PrPC TRFRET: 37; PrPC confirm: inactive; LD9 tox: inactive
